CRE Fsk mod: Cell signaling CRE-BLA (Fsk stim); CHO CRE-bla reporter (cAMP response element driving beta-lactamase), forskolin EC10, beta-lactamase ratio; Potency, µM (highest dose often 38.2 µM), without a hit: at the top dose activity change, negative = inhibition, usual class: activators; hit rate 2.5% among 71,000; AID 662, 2007; active means well fitted activation curve with a large enough effect in the signal ratio, with a control signal flat, not every such curve was filed as active; inconclusive means small, poorly fitted or top-dose-only effect, or effect the other way, or a change in a side signal; the % refers to the signal ratio; further: % of control where 0% means no effect
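Using CellSensor CRE-bla CHO cells in Opti-MEM with 0.5% dialyzed FBS, compounds were titrated with EC10 NKH 477 for 3 h at 37 °C. CCF4 ratio (460/530 nm) gave %Activity; AC50 derived.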
ERK AVP inh: qHTS Assay for Inhibitors of the ERK Signaling Pathway using a Homogeneous Screening Assay; HEK293-V1b, vasopressin-stimulated pERK AlphaScreen; Potency, µM (top dose mostly 57.5 µM), for inactives: top-dose activity, negative = inhibition, most hits filed as inhibitors; hit rate 0.99% among 72,000; further: on the % scale 0 is the no-effect control and ±100 the full control effect; nearly all actives have a fitted effect of over 55% in size
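HEK293 cells stably expressing V1b receptor, preincubated 30 min at 37 °C with compound, then stimulated 5 min with 25 nM vasopressin. Phospho-ERK by AlphaScreen SureFire after 5 h RT; normalized to DMSO and vasopressin; AC50 by Hill fit.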
TSHR ag: qHTS Assay for Agonists of the Thyroid Stimulating Hormone Receptor; HEK293-CNG-TSHR cells (CNG channel as cAMP sensor), membrane potential dye, cAMP; hit rate 0.48% among 73,000; Thyrotropin receptor (Homo sapiens), P16473; Potency, µM (top dose mostly 57.1 µM), for inactives: top-dose activation, hits mostly activators; active means well fitted activation curve with a large enough effect in the main read-out, with a control signal flat, not every such curve was filed as active; inconclusive means small, poorly fitted or top-dose-only effect, or a change in a side signal; inactive means no such curve, though single readings can be large or run the other way; % of control where 0% means no effect;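 further: the control signal comes from parental cells without the receptor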
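HEK 293 cells stably expressing TSHR and a cAMP-gated CNG channel; parental CNG-only cells as counterscreen. Cells preloaded 60 min with membrane potential dye plus 100 uM RO 20-1724, then compound 30 min; fluorescence read at 590 nm.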
Tau fil binding: qHTS Assay for Tau Filament Binding; Microtubule-associated protein tau (Homo sapiens), P10636; recombinant tau filaments, thioflavin S fluorescence, 15 h; filaments grown with octadecylsulfate alongside compound; Potency, µM (top dose mostly 57.1 µM), inactives show at the top dose activity change, negative = inhibition; hit rate 2% among 71,000;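 further: on the % scale 0 is the no-effect control and ±100 the full control effect; actives lower thioflavin S fluorescence by blocking filaments or displacing dye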
Target sequence (P10636 whole entry, looked up): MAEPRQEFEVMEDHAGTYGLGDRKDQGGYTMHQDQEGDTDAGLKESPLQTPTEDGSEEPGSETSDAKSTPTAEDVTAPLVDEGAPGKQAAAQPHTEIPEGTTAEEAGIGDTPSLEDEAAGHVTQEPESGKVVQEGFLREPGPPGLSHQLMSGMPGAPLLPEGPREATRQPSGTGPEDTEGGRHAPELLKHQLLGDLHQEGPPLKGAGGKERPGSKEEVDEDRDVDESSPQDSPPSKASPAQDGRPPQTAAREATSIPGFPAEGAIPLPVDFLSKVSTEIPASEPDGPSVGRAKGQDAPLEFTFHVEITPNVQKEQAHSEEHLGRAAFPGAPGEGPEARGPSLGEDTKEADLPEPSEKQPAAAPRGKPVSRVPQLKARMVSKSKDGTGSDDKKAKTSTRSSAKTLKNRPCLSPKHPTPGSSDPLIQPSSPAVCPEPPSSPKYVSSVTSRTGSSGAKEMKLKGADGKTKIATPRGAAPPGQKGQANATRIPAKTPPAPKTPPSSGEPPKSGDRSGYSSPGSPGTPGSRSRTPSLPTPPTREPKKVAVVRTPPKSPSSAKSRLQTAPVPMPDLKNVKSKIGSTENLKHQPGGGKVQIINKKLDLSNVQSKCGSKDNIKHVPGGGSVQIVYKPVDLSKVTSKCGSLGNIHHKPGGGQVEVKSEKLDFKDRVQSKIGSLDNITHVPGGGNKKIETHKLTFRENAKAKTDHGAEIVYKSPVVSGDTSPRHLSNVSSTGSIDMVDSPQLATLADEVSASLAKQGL
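Read-out: ThS fluorescence, 450 nm excitation/510 nm emission; lower signal marks blocked filament formation or displaced dye. Tau at 1 uM with 30 uM ODS, 10 uM ThS, 5 mM DTT, 100 mM NaCl, 10 mM HEPES pH 7.4; 15 h, 37 C.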
HEK293 cAMP cs: qHTS Assay for Agonists of the Thyroid Stimulating Hormone Receptor: Activators of Intracellular cAMP Concentrations in Parental HEK 293. AID 938, 2007. parental HEK293 CNG cAMP sensor, membrane potential fluorescence. Potency, µM (titrated, usually from 57.1 µM), without a hit: at the highest dose activation, most hits filed as activators. hit rate 2.5% among 73,000; further: % of control where 0% means no effect; nearly all actives have a fitted effect of over 55% in size
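Counterscreen for endogenous-receptor signalling: CNG-channel HEK 293 cells report cAMP rise by membrane depolarization. After 60 min dye equilibration with 100 uM RO 20-1724, compounds incubated 30 min before bottom-read fluorescence at 590 nm.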
Active calls of the source: *; [ ] = dose if it differs, or a comment. Shown are actives, neighbours in structure and some others; about 7.6% of the full set was active somewhere. Unless noted, the call rests on the fitted dose curve; in most records, active means well fitted curve in the direction sought with a large enough effect; inconclusive means small, poorly fitted or top-dose-only effect, or another doubt; inactive means no such curve, though single readings can be large; an effect the other way counts as inactive or inconclusive. Potency means the concentration at half of the fitted maximal effect.

For O=C(CSc1nnc2ccccn12)c1ccc(OC(F)F)cc1OC(F)F the results were CRE Fsk mod -5.6%, ERK AVP inh inconclusive, TSHR ag 1.8%, Tau fil binding 12.6µM* and HEK293 cAMP cs -11.8%.
Screening COc1ccccc1N1CCN(CCN(C(=O)c2ccc(I)cc2)c2ccccn2)CC1 returned CRE Fsk mod -14.7%, TSHR ag inconclusive, Tau fil binding 1.7% and HEK293 cAMP cs inconclusive.
Screening Cc1cccc(N(CC(=O)NC2CCCCC2)C(=O)c2c(C)noc2C)c1 returned CRE Fsk mod -4.8%, ERK AVP inh 10.1%, TSHR ag inconclusive, Tau fil binding -2.2% and HEK293 cAMP cs 15.8µM*.
`COC(=O)[C@@]1(Cc2ccccc2)[C@H]2c3cc(C(=O)N4CCCC4)n(Cc4ccccc4)c3C[C@H]2CN1C(=O)c1ccccc1` gave CRE Fsk mod -4.3%, ERK AVP inh -2.2%, TSHR ag inconclusive, Tau fil binding 42.1% and HEK293 cAMP cs 1.26µM*.
For Oc1ccc(Br)cc1/C=N/n1cnc2ccccc21 the results were CRE Fsk mod inconclusive, ERK AVP inh 15.8µM*, TSHR ag -8.2%, Tau fil binding 194.0% and HEK293 cAMP cs -6.4%.
`CS(=O)(=O)N1CCCC(C(=O)NCc2ccc(F)cc2Cl)C1` (stereo not given) gave CRE Fsk mod 10µM*, ERK AVP inh -27.9%, TSHR ag 9.2%, Tau fil binding 0.0% and HEK293 cAMP cs 14.0%.
`COc1ccc(NC(=O)CSc2nnc(-c3ccccc3)n2Cc2ccco2)c(OC)c1` gave CRE Fsk mod -2.1%, ERK AVP inh -18.5%, TSHR ag 27.6%, Tau fil binding -4.2% and HEK293 cAMP cs 21.8%.
Screening COc1cccc([C@@H]2Oc3ccc(OC)cc3/C(=N/O[C@@H](C)c3cc(-c4c(C)cc(C)cc4C)no3)[C@@H]2O)c1 returned ERK AVP inh 12.3%[11.5 µM], TSHR ag 0.9%[11.4 µM] and HEK293 cAMP cs -1.0%[11.4 µM].
For c1ccc(Cn2nnnc2C(c2cccs2)N2CCc3ccccc3C2)cc1 (stereo not given) the results were CRE Fsk mod 5.4%, ERK AVP inh -5.0%, TSHR ag inconclusive, Tau fil binding 5.0% and HEK293 cAMP cs 10µM*.
Screening O=C(O)c1ccc(NS(=O)(=O)c2ccsc2C(=O)O)c(O)c1 returned ERK AVP inh -10.7%, TSHR ag -1.5% and HEK293 cAMP cs 15.3%.
C[C@@]12C[C@H](O)[C@@H]3[C@H](CCC4=CC(=O)CC[C@]43C)[C@H]1CC[C@@H]2c1csc(N)n1 was read as CRE Fsk mod 0.4%[7.6 µM], ERK AVP inh 0.4%[11.5 µM], TSHR ag -1.3%[11.4 µM], Tau fil binding 10.1%[11.4 µM] and HEK293 cAMP cs 11.3%[11.4 µM].
`NCCC[C@@H](CC(=O)N[C@@H]1CCNC[C@H]1C(=O)N[C@H](CC(=O)N[C@@H](CCC(=O)O)CC(=O)O)Cc1ccccc1)NC(=O)C[C@H](Cc1c[nH]c2ccccc12)NC(=O)[C@@H]1CCCC[C@H]1N` gave CRE Fsk mod -12.9%, TSHR ag inconclusive, Tau fil binding -7.7% and HEK293 cAMP cs inconclusive.
`CCC(=O)OCC(=O)[C@@]1(OC(=O)CC)[C@H](C)C[C@@H]2[C@@H]3[C@H]([C@@H](O)C[C@@]21C)[C@]1(C)C=CC(=O)C=C1C[C@@H]3Cl` gave CRE Fsk mod -4.9%[17.1 µM], ERK AVP inh 8.3%[25.7 µM], TSHR ag 0.4%[25.6 µM], Tau fil binding 4.3%[25.6 µM] and HEK293 cAMP cs -0.6%[25.6 µM].
Screening Cc1onc(-c2ccccc2)c1C(=O)Nc1ccc2c(c1)OCO2 returned CRE Fsk mod 9.8%, ERK AVP inh -19.5%, TSHR ag 10.0%, Tau fil binding 15.8µM* and HEK293 cAMP cs 1.5%.
For COc1ccc(OC)c(Nc2cc(-c3ccccc3)nc(N)n2)c1 the results were CRE Fsk mod inconclusive, ERK AVP inh 10µM*, TSHR ag inconclusive, Tau fil binding 15.8µM* and HEK293 cAMP cs inconclusive.
C[C@@H](C(=O)N[C@@H](CO)Cc1ccccc1)[C@H]1C[C@]1(C)[C@H](NC(=O)OCc1ccccc1)c1ccccc1 was read as CRE Fsk mod -22.9%, ERK AVP inh 4.9%, TSHR ag inconclusive, Tau fil binding -11.2% and HEK293 cAMP cs 10µM*.
`COc1ncc2nc(C)c(=O)n(C)c2n1` gave CRE Fsk mod 11.8%, ERK AVP inh -20.4%, TSHR ag 11.7%, Tau fil binding 11.9% and HEK293 cAMP cs 16.7%.
COc1cc(C(=O)N2CCN(c3cccc(C)c3C)CC2)cc(OC)c1OC was read as CRE Fsk mod 10µM*, TSHR ag 7.9%, Tau fil binding 0.1% and HEK293 cAMP cs 8.2%.
`C[C@@]1(O)C(O)[C@@H](CO)O[C@H]1n1cnc2c(NC3CCCC3)nc(Cl)nc21` (stereo not given in full) gave ERK AVP inh 9.8%, TSHR ag -0.3% and HEK293 cAMP cs 3.7%.
Screening O=C(NC1CCCCC1)C(c1ccncc1)N(C(=O)Cn1nnc(-c2cccs2)n1)C1CCCC1 (stereo not given) returned CRE Fsk mod -5.4%, ERK AVP inh 7.1%, TSHR ag inconclusive, Tau fil binding -1.1% and HEK293 cAMP cs inconclusive.
Screening COc1ccc(Oc2ncc3nc(-c4ccc(F)cc4)c(=O)n(Cc4cccs4)c3n2)cc1 returned CRE Fsk mod 12.6µM*, ERK AVP inh -1.8%, TSHR ag 4.0%, Tau fil binding inconclusive and HEK293 cAMP cs 8.6%[2.29 µM].
Screening Cc1cc(C(=O)CSc2nnnn2-c2ccc(Cl)cc2)c(C)n1CC1CCCO1 (stereo not given) returned CRE Fsk mod -6.9%, ERK AVP inh 11.6%, TSHR ag inconclusive, Tau fil binding 8.7% and HEK293 cAMP cs inconclusive.
Screening CCCCCCCCCCCCC(=O)N1CCCC[C@H]1CNC(=O)[C@@H](N)CCCCN returned CRE Fsk mod -6.1%, ERK AVP inh -0.3%, TSHR ag 13.0%, Tau fil binding inconclusive and HEK293 cAMP cs 2.9%.
Screening C1=CC2c3ccccc3NC(c3ccncc3)C2C1 (stereo not given) returned CRE Fsk mod inconclusive, ERK AVP inh inconclusive, TSHR ag -6.1%, Tau fil binding 7.94µM* and HEK293 cAMP cs -3.5%.
CC(C)[C@H](NC(=O)OC(C)(C)C)[C@@H](O)CC(=O)C(C)(C)C was read as ERK AVP inh -7.8%[11.5 µM], TSHR ag -5.3%[11.4 µM] and HEK293 cAMP cs -1.0%[11.4 µM].
`CC(C)CCN1CCc2nc(-c3ccccc3)c3c(c2C1)COC(C)C3` (stereo not given) gave ERK AVP inh 6.9%[11.5 µM], TSHR ag -5.5%[11.4 µM] and HEK293 cAMP cs 1.2%[11.4 µM].
`COc1ccc(OC)c(C2=Nn3c(nnc3-c3cccc(OC(C)C)c3)SC2)c1` gave CRE Fsk mod 1.26µM*, ERK AVP inh -22.8%, TSHR ag inconclusive, Tau fil binding 36.8% and HEK293 cAMP cs 25.1µM*.

Source: PubChem
